Compound activity deposited in PubChem by The Scripps Research Institute Molecular Screening Center.
Only some compounds are listed: those with a hit (about 4.8% of all), similar ones and a draw of the others.
DAX1 inh-1: DAX1 (NR0B1) inhibitors, primary screen, cell-based, HEK293, Gal4-DAX1, luciferase luminescence | Nuclear receptor subfamily 0 group B member 1 (Homo sapiens), P51843 | inhibition, % at 6.75 µM | 340,000 tested, 0.99% active | HEK293 Gal4-DAX1 luciferase reporter;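 active = inhibition above the mean over all tested compounds plus 3 SD, cut at about 4.2% in these data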;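 also: inhibition shows as a rise in luminescence from relieved DAX1 repression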
Target sequence (P51843 207-470 limits assumed): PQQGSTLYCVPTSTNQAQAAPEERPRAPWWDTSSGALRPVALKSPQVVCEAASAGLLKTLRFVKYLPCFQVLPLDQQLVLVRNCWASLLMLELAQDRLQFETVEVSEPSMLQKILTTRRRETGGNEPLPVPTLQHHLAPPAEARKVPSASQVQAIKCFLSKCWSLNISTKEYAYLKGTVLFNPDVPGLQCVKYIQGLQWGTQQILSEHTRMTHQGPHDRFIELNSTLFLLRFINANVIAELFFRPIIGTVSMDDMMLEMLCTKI
hgDAF12 agonist: H. glycines DAF-12 receptor agonists, primary screen, cell-based, luminescence, HEK293, GAL4 fusion, UAS-luciferase. Nuclear hormone receptor DAF-12 (Heterodera glycines), GAL4 fusion. HEK293 GAL4-hgDAF12 UAS-luciferase reporter, agonist luminescence; normalized to butyrate control. activation, % at 6.8 µM. 370,000 tested, 1.8% active. AID 687014, 2013;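 active = activation above a cutoff set at the mean of all screened compounds plus 3 SD, cut at about 10% in these data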
DAX1 inh-2: DAX1 (NR0B1) inhibitors on StAR promoter, primary screen, cell-based, luminescence, SF-1 (NR5A1), full-length DAX-1; 370,000 tested, 1.1% active; inhibition, % at 6.8 µM; HEK293T StAR-luciferase reporter, SF-1/DAX-1 repression relief; AID 652010, 2013;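 active = inhibition above the mean over all tested compounds plus 3 SD, cut at about 3.6% in these data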;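 also: higher inhibition means more luminescence from relief of DAX-1 repression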
hcDAF12 agonist: H. contortus DAF-12 nuclear receptor activators, primary screen, cell-based, luminescence, HEK293, lit1-tk-luc reporter; 370,000 tested, 1.4% active; HEK293 hcDAF-12 lit1-tk-luc reporter; 0% DMSO, 100% Δ7-dafachronic acid; activation, % at 6.8 µM;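 active = activation above the mean of all tested compounds plus 3 SD, cut at about 5.5% in these data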
ssDAF12 agonist: S. stercoralis DAF-12 nuclear receptor activators, primary screen, cell-based, luminescence, HEK293, GRIP1 co-expression, lit1-tk-luc. Nuclear hormone receptor DAF-12 (Strongyloides stercoralis). HEK293 ssDAF-12/GRIP1 lit1-tk-luc reporter; % of 3 µM dafachronic acid response. 370,000 tested, 1% active. activation, % at 6.8 µM;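 active = activation above the mean over all tested compounds plus 3 SD, cut at about 0.9% in these data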
SMARCA2 activ: SMARCA2 (BRM) function activators, primary screen, cell-based, luminescence, high throughput. AID 652017, 2013. 370,000 tested, 1% active. activation, % at 9.1 µM. MG213 cells, MMTV-luciferase reporter, dexamethasone, overnight; in the data active = activation above about 7.8%
Numbers stand for hits; n = inactive; x = no result given.

SMILES	DAX1 inh-1	hgDAF12 agonist	DAX1 inh-2	hcDAF12 agonist	ssDAF12 agonist	SMARCA2 activ
COc1ccccc1-c1noc(-c2ccncc2)n1	n	n	n	n	n	n
Clc1ccc(-c2nnc(-c3cccc4ccccc34)o2)cc1	n	n	n	n	n	n
Cc1nc2sc(-c3ccccc3)cc2c(=O)n1/N=C/N(C)C	n	10.6	n	n	0.9	n
CCSc1nc2ccc(OC)cc2cc1C#N	n	n	n	n	n	n
COc1ccc(C=Nn2c(-c3ccccc3F)n[nH]c2=S)cc1OCc1ccccc1	x	n	n	n	n	n
CCOC(=O)[C@@]12CCCC=C1N(CCc1ccc(Cl)cc1)C(=O)[C@H]2CC(=O)N1CCCCC1	x	n	n	n	n	n
CCc1nnc(NC(=O)Cc2ccc(OC)c(OC)c2)s1	5.1	n	n	n	n	n
Cc1ccccc1N(CC(=O)N/N=C/c1ccc(F)cc1)C(=O)c1ccccc1	n	n	n	n	0.9	n
CC(C)N1CCN(Cc2cc3ccccc3[nH]2)CC1CCO (stereo unspecified)	n	n	n	n	1.1	n
O=C1NC(=Nc2cccc(O)c2)S/C1=C\c1cccnc1	n	n	n	n	n	7.9
Cc1csc(NC(=O)c2ccc(C)o2)n1	n	12	n	n	n	n
CCCCCCCCN1C(=O)[C@@H](CC(=O)N2CCN(C(=O)OCC)CC2)C[C@@]2(C(=O)OC)C1=C[C@H](C(C)(C)C)O[C@@H]2C	x	n	n	n	n	n
CC(CCCN1CCCC1)Nc1ccnc2cc(Cl)ccc12 (stereo unspecified)	7.0	n	n	n	n	n
COc1cccc(NC(=O)c2nnn(CCc3ccccc3)c2N)c1	6.0	n	n	n	n	n
C=CCN1C=C2C(=O)C(C)(OC(=O)C3CCCC3)C(=O)C=C2C=C1c1ccsc1 (stereo unspecified)	n	n	n	n	1.4	n
Cc1ccc(NC(=O)CNC(=O)c2ccc3c(c2)OCO3)nc1	n	n	n	n	n	n
CCOC(=O)c1nnsc1Nc1ccc(C)c(C)c1	4.3	n	n	n	n	n
CSc1ccc(/C=N/NC(=O)c2ccc(C)c(C)c2)cc1	n	n	n	n	n	n
O=S1(=O)N=C(Nc2nc3c(s2)CCCC3)c2ccccc21	n	11	n	n	n	n
OC1c2cc(Cl)ccc2-c2c(Cl)cc(Cl)cc21 (stereo unspecified)	5.4	n	n	n	n	n
CNC(=O)CN(c1ccc(F)cc1)S(=O)(=O)c1cc(C)ccc1OC	4.3	n	n	n	n	n
O=C(Nc1ccccc1)SC1CCCCC1	n	12.4	n	n	n	n
Oc1ccc(Br)cc1-c1cc(-c2ccccc2Cl)[nH]n1	n	10.8	n	n	n	n
Cc1[nH]nc(SCC(=O)NC(C)c2ccccc2)c1[N+](=O)[O-] (stereo unspecified)	4.3	n	n	n	n	n
CC1CN/C(=C\C(=O)c2ccccc2)C(=O)N1 (stereo unspecified)	n	n	n	n	n	n
SMILES	DAX1 inh-1	hgDAF12 agonist	DAX1 inh-2	hcDAF12 agonist	ssDAF12 agonist	SMARCA2 activ
Cc1ccc(C=Nn2c(-c3n[nH]c4c3CCC4)n[nH]c2=S)o1	x	n	n	n	n	n
O=C(O)c1nn(-c2cccc(Cl)c2)c(=O)cc1O	n	n	n	n	1.2	n
CCCCCCCCCCCCNC[C@@H]1CSCCS(=O)(=O)N1	x	n	n	n	n	n
Cc1cccc(NC(=O)c2ccc(NCCc3ccccc3)c([N+](=O)[O-])c2)c1	n	n	n	n	n	n
Cc1cc(C)nc(SCC(=O)N2CCc3ccccc32)n1	n	n	4.3	n	n	n
CC1CCN(c2ccc(NC(=S)NC(=O)c3ccco3)cc2)CC1	n	n	n	n	n	n
Cc1ccc(S(=O)(=O)N2CCC(C(=O)Nc3nnc(-c4ccc(F)cc4)s3)CC2)cc1	n	n	n	6.5	n	n
CC(=C/c1ccccc1)/C=N/n1c(C)n[nH]c1=S	4.7	n	n	n	n	n
S=C(Nc1ccc2c(c1)OCO2)NC1CCN(Cc2ccccc2)CC1	4.7	n	n	n	n	n
S=C(NCc1ccncc1)Nc1ccc(Br)cc1Cl	n	n	n	n	n	n
S=C(c1cccs1)N1CCN(c2ccccc2)CC1	5.7	n	n	n	n	n
O=C(c1ccco1)[C@@H]1[C@@H]2C(=O)N(c3ccc(F)cc3)C(=O)[C@@H]2C2c3ccccc3C=CN21 (stereo partly specified)	x	n	n	n	n	n
Cc1ccc2nc(-c3ccccc3)nn2c1	n	n	n	6.5	n	n
COC(=O)[C@H](CCSC)NC(=O)N1CCC(C)CC1	n	n	n	n	n	n
CCOC(=O)C1(Cc2cccc(OC)c2)CCCN(C(=O)c2cc(CC(C)C)[nH]n2)C1 (stereo unspecified)	n	n	3.8	n	n	n
Cc1cc(C)cc(C(=O)NCCC(=O)N2CCC3(CC2)NCCc2[nH]cnc23)c1	n	n	3.9	n	n	n
C[C@@H]1NS(=O)(=O)c2ccc(F)cc2O[C@@H]1c1ccccc1	x	n	n	n	n	n
O=C(Nc1ccc2c(c1)OCO2)c1cccc(F)c1	n	n	n	n	n	n
Cc1cccc(C)c1NC(=O)CN1CCNCC1	n	n	n	n	n	n
CCCCCCCCN1C(=O)[C@@H](CC(=O)N2CCN(C(=O)c3ccco3)CC2)C[C@@]2(C(=O)OC)C1=C[C@H](C(C)C)O[C@@H]2C1CC1	x	n	n	n	n	n
CCCCN1CC(=O)N2[C@H](C[C@@]3(C)c4ccccc4N(S(=O)(=O)c4ccccc4)[C@@H]23)C1=O	x	n	n	n	n	n
CCSc1nnc(NC(=O)c2ccco2)s1	n	n	n	n	n	n
O=C(CN1CCc2ccccc21)NC(=O)NCc1ccco1	n	n	n	n	1.0	n
Cc1n[nH]c2ccccc2c1=O	n	n	n	n	n	n
Cc1cccc(NC(=O)C(C)SCc2nc3sc4c(c3c(=O)[nH]2)CCCC4)n1 (stereo unspecified)	n	n	n	n	1.3	n
O=C(NCc1ccc(F)c(F)c1)C1C2C=CC3(CN(Cc4ccccc4)C(=O)C13)O2 (stereo unspecified)	x	n	n	n	n	n
O=C(Cc1ccc(Cl)cc1)Nc1ccc(SC(F)F)cc1	n	11	n	n	n	n
